# Test results from PubChem BioAssay.
# Molecular target: Dickkopf-related protein 1 (Homo sapiens) (UniProt O94907)
# Experiment: small molecules binding DKK1 protein – biochemical, small-molecule microarray, 635 nm fluorescence scan, primary screen (AID 1106);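 further: score merges emission near 667 nm with signal to noise over three replicate slides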
# Settings: higher = more signal
# Chain of Dickkopf-related protein 1 (Homo sapiens) (O94907 whole entry, looked up): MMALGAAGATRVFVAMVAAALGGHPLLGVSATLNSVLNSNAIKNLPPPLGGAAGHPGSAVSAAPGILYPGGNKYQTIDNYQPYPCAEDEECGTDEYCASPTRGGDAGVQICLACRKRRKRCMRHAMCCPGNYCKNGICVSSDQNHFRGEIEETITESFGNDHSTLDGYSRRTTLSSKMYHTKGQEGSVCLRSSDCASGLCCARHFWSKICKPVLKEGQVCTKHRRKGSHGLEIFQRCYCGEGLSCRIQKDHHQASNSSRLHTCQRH
row,SMILES,composite z-score
1,C=CCOC(=O)[C@@H]1[C@H]2C(=O)O[C@H](c3ccccc3)[C@H](c3ccccc3)N2[C@H](c2ccc(OCCOC(=O)[C@H]3C[C@H]4C(=O)N[C@@H](CCCCN(C)C)C(=O)N4[C@H]3c3ccc(O)cc3)cc2)[C@@]12C(=O)Nc1ccc(I)cc12,1.15
2,CCCC=C(CCC)[C@@H](NC(=O)c1ccc(C(F)(F)F)cc1)c1ccc(C(F)(F)F)cc1,-0.906
3,COc1cc(C(O)C2C=CC3C(=O)N(c4ccccc4)C(=O)C3N2Nc2ccccc2)cc(OC)c1OC (stereo not drawn),-0.586
4,CC(=O)OCC1C2CC[C@H]3C(OCc4ccc(F)cc4C(F)(F)F)OC[C@]4(C)[C@H]3C2=C(CN4C(=O)OC(C)(C)C)[C@H](C)C1COC(C)=O (stereo partly drawn),-1.31
5,COC(=O)[C@@]1(Cc2ccc(F)cc2)[C@H]2c3cc(C(=O)N4CCCC4)n(Cc4cc(F)cc5c4OCOC5)c3C[C@H]2CN1C(=O)c1ccccc1,-0.334
6,C[C@@H]1ON(c2ccccc2)[C@H](c2ccccc2)[C@H]1C(=O)O,0.796
7,C=CCC(OC(C)=O)[C@@H]1[C@@H](N(Cc2cc3ccccc3o2)C(=O)Cc2ccc(OC)cc2)c2cc(OCCCO)ccc2N1C(=O)c1ccc2ccccc2n1 (stereo partly drawn),0.0467
8,COC(=O)[C@@]1(Cc2ccc(OC)cc2)[C@H]2c3cc(C(=O)N4CCCC4)n(Cc4c(CO)[nH]cc(C)c4=O)c3C[C@H]2CN1C(=O)c1ccccc1,-0.59
9,COc1ccc(NN2C(C(O)c3ccc(I)cc3)C=CC3C(=O)N(C4CCCCC4)C(=O)C32)cc1 (stereo not drawn),0.0284
10,O=C1O[C@H](c2ccccc2)[C@H](c2ccccc2)N2[C@H]1[C@@H](C(=O)N1CCN(c3ncccn3)CC1)[C@]1(C(=O)Nc3ccc(C#CCCO)cc31)[C@H]2c1ccc(O)cc1,0.359
11,CC1CC/C=C\[C@H]2OC34C=CCN(c5ccc(Cl)cc5)C(=O)[C@H]3N(CCCCCCO)C(=O)[C@]4(C)C2C(=O)O1 (stereo partly drawn),-1.43
12,O=C(NC1CC1)[C@@H]1c2ccccc2C(=O)N(Cc2cc(C(F)(F)F)cc(C(F)(F)F)c2)[C@H]1c1ccc(CO)cc1,-0.835
13,COc1ccc([Si](C)(C)[C@@H]2[C@@H](CC(=O)N3Cc4ccccc4C[C@H]3CO)O[C@]3(C(=O)N(Cc4ccc(N5CCOC5=O)cc4)c4ccccc43)[C@H]2C)cc1,0.945
14,CN1C(=O)C2C(C1=O)C1C=C(CCCO)C2C(C2CC2)N1Cc1cccc(OC(F)(F)F)c1 (stereo not drawn),-0.521
15,[N-]=[N+]=Nc1ccccc1[C@@H]1OC(c2ccc(OCCCO)cc2)=N[C@]1(Cc1ccccc1)C(=O)NCCN1CCOCC1,-0.326
16,COC(=O)[C@@]1(Cc2ccccc2)N=C(c2ccc(OCCCO)cc2)O[C@H]1c1ccccc1CN=[N+]=[N-],0.21
17,Cc1ccc(N2C(=O)c3ccccc3[C@](C)(C(=O)NCCCN(C)C)[C@@H]2c2ccc(CO)cc2)nc1,-0.599
18,CC(C)N1C(=O)C[C@@](C(=O)NCCN2CCOCC2)(c2ccc([N+](=O)[O-])cc2)[C@H]1c1ccc(CO)cc1,-1.03
19,CN(C)CCCNC(=O)[C@@]1(Cc2ccccc2I)c2ccccc2C(=O)N(C2CCCCC2)[C@H]1c1ccc(CO)cc1,0.183
20,CC(C)N1C(=O)c2ccccc2[C@@H](C(=O)NCC(F)(F)F)[C@@H]1c1ccc(CO)cc1,-0.459
21,CC(C)=C1C(=O)C(c2ccccc2)=C2CN3C(=O)N(CCc4ccccc4)C(=O)[C@]3(C)[C@H]21,-0.538
22,COCCCNC(=O)[C@@]1(CCS(=O)(=O)c2ccccc2)COC(c2ccc(OCCCO)cc2)=N1,-0.0211
23,O=C1C2C=CC(C(O)C3CCCCC3)N(n3cnnc3)C2C(=O)N1Cc1ccccc1 (stereo not drawn),-0.0435
